The record followed here is PMC5540273 (PLoS ONE, 2017).

Details in all cases: concentration: 1 μM,replicates: in singlicate; n = 1
The test system of assay [1] is PIP5K1A.
For assay [2], the system named is PIP5K1C.
Assay [3] relates to PIP5K2B.
The subject of assay [4] is T1, PIP5K2C.
T1 construct: gene PIP4K2C

For assay [5], the system named is T2, PKAC-alpha.
T2 construct: gene PRKACA

Assay [6] relates to T3, PKAC-beta.
T3 construct: gene PRKACB

Assay [7] deals with PKMYT1.
Assay [8] relates to PKN1.
Assay [9] has as its system PKN2.
Assay [10] concerns PLK1.
The test system of assay [11] is PLK2.
In assay [12] the test system is PLK3.
Assay [13] relates to PLK4.
Assay [14] concerns PRKCD.
Assay [15] relates to PRKCE.
The test system of assay [16] is PRKCH.
The subject of assay [17] is PRKCI.
Assay [18] deals with PRKCQ.
Assay [19] has as its system PRKD1.
The test system of assay [20] is PRKD2.
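Note: KINOMEscan kinase panel screen.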

For the molecule `NC(=O)c1cc(-c2ccccc2)cc2c(C3CCNCC3)c[nH]c12` [GSK301362], the “%Inh” value in assay [1] was determined as 0%; in [2] it was 33%; in [3], 14%; in [4] it was 75%; in assay [5] it was 0%; in assay [6] it was 11%. Also, the “%Inh” value was found to be 17% in [7]; 50% in [8]; 0% in assay [9]; 10% in [10]; 34% in assay [11]; 0% in assay [12]. The “%Inh” value in assay [13] was determined as 0%; in assay [14] it was 40%; in assay [15], 46%; in assay [16], 71%; in assay [17], 35%; in [18], 64%. In addition, the “%Inh” value is reported as 37% in assay [19] and 2% in [20].

In the case of `C=CC(=O)Nc1cc2c(Nc3ccc(F)c(Cl)c3)ncnc2cc1OCCCN1CCOCC1` [GW781483], the “%Inh” value in assay [1] was 18%; in assay [2] it was 0%; in assay [3] it was 0%; in [4], 27%; in assay [5], 11%; in assay [6], 10%. For the same molecule, the “%Inh” value turned out to be 20% in assay [7]; 18% in assay [8]; 0% in [9]; 0% in assay [10]; 0% in assay [11]; 0% in assay [12]. Besides, the “%Inh” value in [13] amounted to 26%; in assay [14] it was 0%; in assay [15], 30%; in [16], 0%; in [17], 0%; in assay [19] it was 0%. Further, in [20], the “%Inh” value was 0%.

For `CCN(CC)CCCCNc1ncc2cc(-c3c(Cl)cccc3Cl)c(NC(=O)NC(C)(C)C)nc2n1`, the “%Inh” value is 0% in assay [1]; 0% in assay [2]; 0% in assay [3]; 3% in assay [4]; 11% in [5]; 0% in [6]. Moreover, the “%Inh” value in assay [7] was found to be 0%; in [8], 0%; in assay [9] it was 4%; in assay [10], 0%; in assay [11] it was 5%; in assay [12], 7%. Further, the “%Inh” value is given as 13% in [13]; 22% in assay [14]; 74% in [15]; 0% in assay [16]; 19% in assay [17]; 0% in assay [18]. The “%Inh” value in assay [19] is listed as 28%; in assay [20], 5%.

Take `CCN(CC)CCOc1ccc(Nc2ncc3cc(-c4c(Cl)cccc4Cl)c(=O)n(C)c3n2)cc1` [SB-601273]: the “%Inh” value was found to be 72% in [1]; 82% in assay [2]; 16% in [3]; 90.7% in assay [4]; 26% in assay [5]; 0% in assay [6]. The “%Inh” value came to 98.6% in assay [7]; 57% in assay [8]; 6% in [9]; 26% in assay [10]; 27% in [11]; 52% in assay [12]. The “%Inh” value in assay [13] is 30%; in [14] it was 0%; in assay [15], 22%; in [16], 0%; in assay [17] it was 26%; in [18] it was 27%. Further, the “%Inh” value in assay [19] is 93.3%; in [20] it was 93.6%.

For `CCn1c(-c2nonc2N)nc2c(C#CC(C)(C)O)nc(OCCN)cc21.Cl.Cl` [GSK902056], the “%Inh” value in assay [1] is 1%; in assay [2], 86%; in [3], 9%; in assay [4], 13%; in [5] it was 67%; in [6], 81%. The “%Inh” value in assay [7] was 8%; in [8] it was 8%; in assay [9], 0%; in [10] it was 0%; in assay [11], 0%; in assay [12], 0%. Moreover, the “%Inh” value came to 3% in [13]; 81% in assay [14]; 97.9% in [15]; 96.5% in assay [16]; 20% in [17]; 89% in assay [18]. In addition, the “%Inh” value in [19] and in assay [20] was 14% each time.

With `Cc1n[nH]c2ccc(-c3cc(OC[C@@H](N)Cc4ccccc4)cnc3-c3ccoc3)cc12.O=C(O)C(F)(F)F.O=C(O)C(F)(F)F` [GSK507358], the “%Inh” value is 0% in [1]; 38% in assay [2]; 41% in [3]; 31% in assay [4]; 98.9% in assay [5]; 98% in assay [6]. The “%Inh” value was 0% in assay [7]; 33% in assay [8]; 9% in assay [9]; 3% in assay [10]; 0% in assay [11]; 0% in assay [12]. Besides, the “%Inh” value was found to be 0% in assay [13]; 99.8% in assay [14]; 95.5% in assay [15]; 95.9% in assay [16]; 33% in [17]; 95.4% in assay [18]. The “%Inh” value in assay [19] is reported as 91.4%; in assay [20] it was 99.2%.

For `C[C@H]1Oc2cc(cnc2N)-c2c(nn(C)c2C#N)CN(C)C(=O)c2ccc(F)cc21`, the “%Inh” value in assay [1] amounted to 0%; in assay [2], 44%; in [3], 0%; in [4], 0%; in [5] it was 18%; in assay [6] it was 0%. Also, the “%Inh” value in assay [7] came to 33%; in assay [8], 12%; in assay [9], 0%; in [10], 0%; in assay [11] it was 0%; in assay [12], 0%. Further, the “%Inh” value in assay [13] stood at 97.9%; in assay [14], 15%; in assay [15], 0%; in [16] it was 12%; in assay [17], 21%; in assay [18], 12%. Moreover, the “%Inh” value in [19] amounted to 0%; in [20] it was 12%.

Consider `Cc1occc1-c1nc(N)c(OC[C@@H](N)Cc2c[nH]c3ccccc23)cc1-c1cc2c(C)n[nH]c2cn1` [GSK1660450], for which the “%Inh” value in assay [1] is 65%; in [2], 42%; in assay [3] it was 11%; in [4] it was 0%; in [5], 99.9%; in [6], 99.3%. Moreover, the “%Inh” value came to 24% in assay [7]; 63% in assay [8]; 22% in [9]; 57% in assay [10]; 65% in assay [11]; 52% in assay [12]. In addition, the “%Inh” value in assay [13] is on record as 0%; in [14] it was 100%; in assay [15], 99.6%; in assay [16], 95.7%; in assay [17] it was 34%; in assay [18], 100%. The “%Inh” value in assay [19] was 93.3%; in assay [20], 97.4%.

Turning to `Cl.Oc1cc(-c2nc(-c3ccccc3)[nH]c2-c2ccncc2)ccc1Cl` [SB-386023], the “%Inh” value worked out at 30% in assay [1]; 0% in assay [2]; 16% in assay [3]; 0% in assay [4]; 5% in assay [5]; 1% in [6]. For the same molecule, the “%Inh” value was determined as 0% in assay [7]; 0% in assay [8]; 33% in [9]; 1% in [10]; 33% in assay [11]; 12% in [12]. The “%Inh” value in [13] is given as 17%; in assay [14] it was 0%; in assay [15], 13%; in assay [16], 1%; in [17], 0%; in assay [18], 8%. In addition, the “%Inh” value in assay [19] stood at 0%; in assay [20], 2%.

On to `C[C@@H](Oc1cc(-c2cnn(C3CCNCC3)c2)cnc1N)c1c(Cl)ccc(F)c1Cl`, for which the “%Inh” value was 0% in assay [1]; 0% in assay [2]; 79% in [3]; 0% in [4]; 0% in assay [5]; 0% in [6]. For the same molecule, the “%Inh” value worked out at 0% in [7]; 2% in [8]; 0% in assay [9]; 0% in assay [10]; 17% in assay [11]; 17% in assay [12]. For the same molecule, the “%Inh” value in assay [13] worked out at 88%; in assay [14] it was 20%; in assay [15], 2%; in assay [16], 0%; in assay [17], 24%; in assay [18] it was 26%. For the same molecule, the entries for the “%Inh” value in assay [19] and in assay [20] were 61% and 31%, respectively.

In the case of `Cl.Cl.NC[C@H](Cc1ccc(C(F)(F)F)cc1)NC(=O)c1cc(Br)c(-c2ccnc3[nH]ccc23)s1` [GSK1487252], the “%Inh” value is 0% in assay [1]; 22% in assay [2]; 39% in assay [3]; 3% in assay [4]; 99.4% in assay [5]; 98.8% in assay [6]. Further, the “%Inh” value in assay [7] came out at 10%; in [8] it was 12%; in [9], 79%; in assay [10], 0%; in assay [11] it was 0%; in assay [12] it was 0%. Besides, the “%Inh” value in [13] was 8%; in assay [14] it was 97.3%; in assay [15] it was 97.5%; in [16], 98%; in assay [17], 17%; in assay [18], 88%. Moreover, the “%Inh” value in [19] is 83%; in assay [20] it was 57%.

Consider `O=C(NCCNc1ccnc(NCc2ccc(F)cc2)n1)c1cc2ccccc2s1` [GSK1379944], for which the “%Inh” value in assay [1] is recorded as 0%; in assay [2], 100%; in assay [3] it was 20%; in [4], 12%; in assay [5], 7%; in assay [6], 14%. For the same molecule, the “%Inh” value amounted to 74% in assay [7]; 0% in [8]; 0% in assay [9]; 0% in assay [10]; 0% in [11]; 0% in assay [12]. Moreover, the “%Inh” value in [13] turned out to be 74%; in assay [14], 0%; in [15], 86%; in assay [16], 22%; in [17] it was 8%; in assay [18], 39%. For the same molecule, the “%Inh” value in assay [19] came out at 0%; in assay [20], 70%.

As to `CC(C)N1C(=O)Cc2cc(Nc3ncc(C(F)(F)F)c(NCc4cccc(S(C)(=O)=O)c4)n3)ccc21`, the “%Inh” value in assay [1] was found to be 34%; in assay [2], 0%; in [3] it was 57%; in assay [4], 52%; in [5] it was 0%; in [6] it was 0%. The “%Inh” value in assay [7] was 15%; in [8], 24%; in [9], 7%; in assay [10], 28%; in [11], 61%; in [12] it was 64%. The “%Inh” value is 67% in [13]; 0% in assay [14]; 0% in assay [15]; 0% in [16]; 0% in assay [17]; 9% in [18]. In addition, the “%Inh” value is given as 0% in [19] and 16% in assay [20].
